Hits are enriched below; roughly 19% of the tested compounds scored in any of these assays.
HT1080 IDH1KD tx – kills HT-1080 cells with IDH1 knockdown | AID 686971 | 360,000 compounds, 2% hits | HT-1080 IDH1 knockdown viability, ATP luminescence, 48 h | Potency, µM (highest dose often 46.1 µM), for the others: at the highest dose activity, negative = toxicity, actives largely listed as cytotoxic;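 note: 0% = DMSO wells and -100% = cell-free medium wells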
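Assay cells: HT-1080 with IDH1 knockdown, 750 per well, RPMI/5% FBS. Exposure: 48 h at 37 °C following 2 h pre-incubation. Read: CellTiter-Glo luminescence; fitted concentration-response, curve class assigned.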
DT40 TDP1 CPT – growth inhibition of DT40 Tdp1-/-;hTDP1 cells with camptothecin (screen for TDP1 inhibitors); chicken DT40 Tdp1-/-;hTDP1 cells + 20 nM CPT, ATP luminescence, 48 h; Potency, µM (doses to about 46.2 µM), for inactives: at the top dose activity change, negative = growth inhibition, usual class: inhibitors; 420,000 compounds, 12% hits; note: nearly all actives have a fitted effect of over 55% in size
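Cell growth measured by CellTiter-Glo luminescence after a minimum 48 h, 37 C compound exposure with 20 nM CPT in Tdp1-knockout DT40 cells stably expressing hTDP1, seeded 400/well; qHTS titration format.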
KB-3-1 cytotox – KB-3-1 parental cell cytotoxicity; KB-3-1 viability, CellTiter-Glo ATP luminescence, 72 h; Potency, µM (top dose mostly 46.1 µM), hits mostly cytotoxic; 400,000 compounds, 1.4% hits; note: nearly all actives have a fitted effect of over 60% in size
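Viability of parental KB-3-1 cells, measured by CellTiter-Glo luminescence, followed a 72 h incubation at 37 °C with pinned compounds in phenol-red-free DMEM containing 10% FBS.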
HT1080-NT tox – kills 2HG-producing HT-1080-NT fibrosarcoma cells; HT-1080-NT fibrosarcoma viability, CellTiter-Glo ATP luminescence, 48 h; Potency, µM (highest dose often 46.1 µM), inactives show at the top dose activity, negative = less viability, hits mostly cytotoxic; 360,000 compounds, 1.6% hits; AID 686970;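 note: NT is the 2HG producing partner of a matched IDH1 knockdown line; 0% = DMSO-treated cells and -100% = media-only wells without cells; nearly all actives have a fitted effect of over 55% in size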
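Fibrosarcoma NT cells, 750 per well in 5% FBS RPMI, were exposed to compound for 48 hours. Viability: CellTiter-Glo luminescence.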
TDP1 cell noCPT – qHTS for Inhibitors of human tyrosyl-DNA phosphodiesterase 1 (TDP1): qHTS in cells in absence of CPT. DT40 Tdp1-/- hTDP1 cells, no CPT, ATP luminescence, 48 h. Potency, µM (titrated, usually from 46.2 µM), inactives show top-dose activity change, negative = growth inhibition, most hits filed as inhibitors. 420,000 compounds, 15% hits. AID 686978, 2013; note: nearly all actives have a fitted effect of over 55% in size
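A cellular qHTS used chicken DT40 cells lacking endogenous Tdp1 but carrying stably transfected human TDP1. Compounds were applied without camptothecin, and cell growth kinetics were judged by ATP-dependent luminescence after ≥48 hr.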
KB-V1 cytotox – KB-V1 MDR subline cytotoxicity. KB-V1 MDR cells viability, CellTiter-Glo, 72 h. Potency, µM (titrated, usually from 46.1 µM), hits mostly cytotoxic. 400,000 compounds, 3.4% hits; note: nearly all actives have a fitted effect of over 60% in size
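Cytotoxicity toward P-gp-expressing KB-V1 cells was determined as loss of CellTiter-Glo luminescence after 72 h at 37 degrees C. Compounds were tested in quantitative HTS format across a concentration range, with curves fitted to normalized data.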
* = called active by the depositor; i = inactive; ? = inconclusive; . = no result given; [ ] = dose if it differs, or a comment. Calls come from the whole dose curve; as a rule, active = well fitted curve in the direction sought with a large enough effect; inconclusive = small, poorly fitted or top-dose-only effect, or another doubt; inactive = no such curve, though single readings can be large; an effect the other way counts as inactive or inconclusive. Unless noted, % is set by controls: 0 for no effect and ±100 for the full control effect; potency is the fitted concentration of half-maximal effect.

SMILES	HT1080 IDH1KD tx	DT40 TDP1 CPT	KB-3-1 cytotox	HT1080-NT tox	TDP1 cell noCPT	KB-V1 cytotox
CNC(=O)NNC(=O)c1nc(-c2ccccc2)c(C)o1	20%	6%	i	23%	-5%	i
O=[N+]([O-])c1ccc(CN2CCN(c3ccc([N+](=O)[O-])cc3)CC2)cc1	?	?	?	?	18µM*	i
CCOc1ccc(Br)cc1C1C(C(=O)OC)=C(N)Oc2cc(N(C)C)ccc21 (configuration not stated)	15µM*	5.2µM*	?	12µM*	?	23µM*
COc1ccc2[nH]c(=O)c(CN(Cc3cccs3)C(=S)NCC3CCCO3)cc2c1 (configuration not stated)	0%	23µM*	i	7%	23µM*	?
CSc1nnc(Cn2c(=O)sc3ccccc32)n1-c1ccccc1	2%	21µM*	i	0%	21µM*	i
C=CCNc1nc2c(c(=O)[nH]c(=O)n2C)n1CCCCC	0%	-8%	i	2%	4%	i
CC(C)(C)c1ccc(OCc2ccc(C(=O)N/N=C/c3ccc([N+](=O)[O-])cc3)o2)cc1	?	18µM*	i	-28%	21µM*	i
Cc1ccc(NC(=O)COC(=O)CSC(=S)N2CCOCC2)cc1	13%	-1%	i	6%	-14%	i
C=C1CCC[C@]2(C)C[C@H]3OC(=O)C(CNCC(OC)OC)[C@H]3CC12 (some centres not stated)	?	?	i	-21%	18µM*	i
CCOc1ccc2nc(NS(=O)(=O)Cc3ccccc3)sc2c1	6.5µM*	3.3µM*	?	5.8µM*	4.6µM*	?
Cc1cccc(N(C)C(=O)C(Cc2ccccc2)NS(=O)(=O)c2cccc3nsnc23)c1 (configuration not stated)	.	?	i	.	?	i
Cc1ccc(C(=O)N2CCCC(C(=O)c3ccc(Cl)cc3C)C2)cn1 (configuration not stated)	-7%	-29%	?	11%	21µM*	i
Cc1cccc(N2CCN(CC(=O)Nc3ccc(S(=O)(=O)N4CCOCC4)cc3)CC2)c1C	-30%	15µM*	i	-6%	9.2µM*	i
COc1ccccc1C(=O)NCC(=O)OCc1nnc(-c2ccccc2)o1	4%	6%	i	2%	-5%	i
COc1ccc(C(=O)NC2CC2)cc1OC1CCN(Cc2ccc(F)cc2F)CC1	-2%	-28%	i	0%	-27%	i
O=C(/C=C/c1c[nH]c2ccccc12)c1ccccc1	-16%	21µM*	i	1%	?	i
Cc1ccc(C(=O)Nc2ccc(N3CCN(C(=O)c4ccco4)CC3)cc2)cc1	11%	-1%	i	9%	-29%	i
CCOc1ccc(NC(=O)c2cnn3c2NC(c2cccc(OC)c2)=CC3c2ccccc2)cc1 (configuration not stated)	.	21µM*	i	.	21µM*	i
O=C(CCS(=O)(=O)c1ccccc1)Nc1nc2cc3c(cc2s1)OCCO3	?	?	i	0%	?	i
NC(=S)N=Nc1c(O)n(Cc2ccccc2)c2ccccc12	-23%	5.8µM*	i	-21%	6.5µM*	i
COc1ccc(S(=O)(=O)N2CCCC2c2cccs2)cc1 (configuration not stated)	0%	5.8µM*	i	1%	8.2µM*	i
COc1ccc(-n2cc(-c3ccccc3)nc2SC)cc1	-12%	?	i	-1%	1%	i
CC(/C=N/Nc1nnc2c(n1)[nH]c1ccccc12)=C\c1ccco1	-1%	26µM*	i	7%	?	i
O=[N+]([O-])c1ccc(S(=O)(=O)NCCS(=O)(=O)N2CCN(c3ccccc3)CC2)cc1	-4%	?	i	-9%	16µM*	i
Cc1ccc([N+](=O)[O-])cc1S(=O)(=O)NCC1COc2ccccc2O1 (configuration not stated)	-16%	?	i	1%	-16%	i
SMILES	HT1080 IDH1KD tx	DT40 TDP1 CPT	KB-3-1 cytotox	HT1080-NT tox	TDP1 cell noCPT	KB-V1 cytotox
COc1cc2c(cc1OC)CN(C(=O)CSc1nnc3scc(-c4ccccc4)n13)CC2	-23%	?	i	3%	-29%	i
Cc1nc(N)sc1-c1csc(Nc2cccc(O)c2)n1	-19%	?	i	-12%	?	i
Cn1c(SCC(=O)Nc2nc3ccccc3s2)nnc1-c1ccccc1	-7%	-22%	i	-9%	-12%	i
C[C@@H](NC(=O)C1(c2ccccc2)CCN(C(=O)OC(C)(C)C)CC1)C(=O)N[C@@H](C(=O)O)c1ccccc1	-6%	38%	i	-2%	6%	i
CCN(CC)CCNCc1cc(Cl)c(OCC(=O)Nc2ccccc2)c(OC)c1	-27%	?	i	?	23µM*	i
Cc1cc(C)nc(-n2ncc3c2CC(c2ccccc2)CC3=O)n1 (configuration not stated)	0%	-16%	i	-21%	?	i
Cc1ccc(CNC(=O)c2ccc3c(c2)c(C)c(C)n3Cc2ccccc2)o1	.	?	i	.	?	i
NC(=O)c1cc[n+](CC2=C(C(=O)[O-])N3C(=O)[C@@H](NC(=O)Cc4cccs4)[C@H]3SC2)cc1	.	-6%[21.1 µM]	.	.	-20%[21.1 µM]	.
COc1ccc(CCN(C(=S)Nc2ccccc2)C2CC(=O)N(c3ccccc3)C2=O)cc1 (configuration not stated)	-5%	?	i	-3%	?	i
CN(c1ccccc1)S(=O)(=O)c1cccc(C(=O)N2CCCCCC2)c1	-3%	16µM*	i	1%	21µM*	i
O=C(Nc1ccc(N2CCOCC2)cc1)c1cccc(S(=O)(=O)N2CCCCCC2)c1	0%	-27%	i	-2%	1%	i
O=C(Nc1ccc(S(=O)(=O)N2CCCC2)cc1)C1CC(=O)N(c2ccccc2)C1 (configuration not stated)	1%	-5%	i	1%	12%	i
COc1ccccc1Nc1nn2c(=O)c3ccc(C(=O)NC4CCC(C)CC4)cc3nc2s1 (configuration not stated)	.	5.8µM*	i	.	5.2µM*	?
CN1CCN(C(=S)SCC(=O)Nc2nc(-c3ccccc3)c(-c3ccccc3)o2)CC1	0%	-5%	?	-19%	?	21µM*
O=C(NC1CCCC1)C(c1ccccn1)N(C(=O)c1csnn1)C1CCCCC1 (configuration not stated)	12%	21µM*	i	11%	?	i
Cc1c(CCC(=O)NCCCn2ccnc2)c(=O)oc2c(C)c3oc4c(c3cc12)CCCC4	-17%	?	23µM*	-21%	?	i
